# Assay outcomes deposited in PubChem BioAssay by National Center for Advancing Translational Sciences (NCATS).
# Mito fusion yeast: blocks mitochondrial division or promotes mitochondrial fusion | actives 0.23% (n = 320,000) | AID 485298 | S. cerevisiae fusion-defective mutant growth rescue, CellTiterGlo 48 h | Potency, µM (top dose mostly 46.1 µM), without a hit: top-dose growth rescue (activation), actives largely listed as activators; also: potency is read from the fitted curve at half-maximal effect; % of control where 0% means no effect; nearly all actives have a fitted effect of over 45% in size
#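 Temperature-sensitive fusion-defective S. cerevisiae (e.g. fzo1-1, mgm1-5) were grown with compound in YPEG medium (3% ethanol, 3% glycerol) for 48 hours at 37C. Growth rescue was measured as viability by CellTiterGlo luminescence after 10 minutes at ambient.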
# CCT chaperon mod: modulators of cytosolic chaperonin (CCT/TRiC) activity. purified chaperonin ATPase assay, HTRF ADP detection, 30 min. AID 651819. actives 0.3% (n = 360,000). activity change, % (no concentration beside the values), hits read low; in the data active = activity change below about -30%; also: % is scaled to controls: 0 for no effect and ±100 for the full control effect
#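 TRiC at 40 or 20 nM final (batch-dependent) in 30 mM Tris pH 7.4, 100 mM KCl, 5 mM MgCl2, 1 mM DTT, with compound at single 76 uM and 10 uM ATP, 30 min at 37 deg C. ADP detected by HTRF Transcreener, 665/615 ratio.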
# Anesthetic bind: candidate novel general anesthetic via apoferritin binding; P02791; AID 485281; Potency, µM (doses to about 77.5 µM), inactives show top-dose activity change, negative = displacement, usual class: inhibitors; apoferritin/1-aminoanthracene competitive binding, fluorescence; actives 0.074% (n = 350,000); also: potency is read from the fitted curve at half-maximal effect; % is scaled to controls: 0 for no effect and ±100 for the full control effect; nearly all actives have a fitted effect of over 20% in size
# Target sequence (P02791 2-175 limits assumed): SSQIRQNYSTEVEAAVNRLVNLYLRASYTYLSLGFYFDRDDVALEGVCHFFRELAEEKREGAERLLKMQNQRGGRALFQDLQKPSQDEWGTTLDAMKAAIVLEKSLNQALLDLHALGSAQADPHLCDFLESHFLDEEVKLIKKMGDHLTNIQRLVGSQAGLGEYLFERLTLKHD
#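 Steps: apoferritin (10 uM) was premixed with half-saturated 1-AMA in PBS, compounds were pin-transferred, plates stood 10 min at room temperature, fluorescence was read at 380/535 nm, and curves were fitted with a Hill equation.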
# Akt phos inh: inhibitors of Akt phosphorylation; AID 651550; Neuro2A IGF-stimulated pAkt S473 HTRF, 20 min; stronger effect = lower value; actives 0.32% (n = 360,000); activity change, % for hits at 50 µM; in the data active = activity change below about -80%; inconclusive = mostly about -51% to -80%; also: % is scaled to controls: 0 for no effect and ±100 for the full control effect
#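 Neuro2A cells (4,500/well, DMEM with 0.5% FBS) were treated with compound at a single 50 µM final concentration, stimulated with 6 nM IGF for 20 min at 37 °C, and lysed. Phospho-Akt Ser473 was read by HTRF as 665/615 ratio ×10^4.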
# TDP-43 yeast inh: inhibitors of TDP-43 toxicity in yeast | actives 1.8% (n = 410,000) | Potency, µM (highest dose often 46.1 µM), without a hit: at the top dose growth rescue (activation), usual class: activators | TDP-43 expressing yeast growth rescue, BacTiter-Glo, 24 h; also: potency is read from the fitted curve at half-maximal effect; % of control where 0% means no effect; nearly all actives have a fitted effect of over 50% in size
#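 In this qHTS, compounds that restore growth of yeast expressing TDP-43 appear as activators. Cells (OD600=0.02, galactose medium, raffinose-pregrown) are incubated with compound 24 hr at 30 deg C and growth is quantified by BacTiter-Glo.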
# aSyn yeast inh: rescues yeast growth from alpha-synuclein toxicity. Yeast expressing alpha-synuclein, growth rescue, BacTiter-Glo, 24 h. Potency, µM (doses to about 46.1 µM), inactives show at the top dose growth rescue (activation), hits mostly activators. actives 0.14% (n = 370,000); also: potency is read from the fitted curve at half-maximal effect; % of control where 0% means no effect; nearly all actives have a fitted effect of over 65% in size
#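 Readout is rescue of growth in alpha-synuclein-expressing yeast, so inhibitors of toxicity appear as activators. Growth after 24 hr at 30 deg C in galactose medium is quantified by luminescence.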
# Active calls of the source: *; i = inactive; ? = inconclusive; . = no result given; [ ] = another dose, or the depositor's remark. Most compounds without a hit are left out; they make up all but 2.5% or so of the library. Unless noted, calls follow the shape of the dose curve; as a rule, active = well fitted curve in the direction sought with a large enough effect; inconclusive = small, poorly fitted or top-dose-only effect, or another doubt; inactive = no such curve, though single readings can be large; an effect the other way counts as inactive or inconclusive.
SMILES,Mito fusion yeast,CCT chaperon mod,Anesthetic bind,Akt phos inh,TDP-43 yeast inh,aSyn yeast inh
COc1c(F)c(F)c(C(=O)O)c(Nc2ccccc2)c1F,-2%,-78*,-9%,i,-7%,1%
COc1ccc(Nc2nc(N)c3cc(OC)c(OC)cc3n2)cc1,.,.,0%,.,16%,.
CC(=O)C1=C(c2ccc(Cl)c(Cl)c2)N(C(C)=O)n2c(C)nnc2S1,.,.,-14%,.,?,.
C=C1C(=O)[C@]23C[C@H]1CCC2[C@@]1(C)C(C[C@@H]3O)[C@](C)(C(=O)OC)CC[C@@H]1OC(C)=O (stereo partly drawn),.,1,.,i,?,-81%
COc1ccc(NC(=O)C(=O)c2cc(C)n(-c3ccc(C)cc3)c2C)cc1Cl,.,.,-15%,.,7%,.
NC(=S)c1ccc(OCCCc2ccccc2)cc1,.,1,.,i,10µM*,8%
CSc1nnc(Nc2ccccc2C)s1,-6%,-3,?,i,11µM*,3%
CCOC(=O)c1ccc(NC(=S)N2CCSC2c2ccc(Cl)cc2)cc1 (stereo not drawn),?,-2,-15%,i,16µM*,14%
CC(/C=N/NC(=O)CSc1ccccn1)=C\c1ccc(C(C)C)cc1,18%,-3,?,i,20µM*,8%
COc1ccccc1C(=O)OCC(=O)Nc1ccc(N2CCCCC2)cc1,.,.,.,.,.,-1%
CCCCOc1ccc(C(=O)Oc2cc(C)[nH]c(=O)c2[N+](=O)[O-])cc1,2%,-1,-6%,.,18µM*,-2%
Cc1ccc(C)c2c1cc(C)c1nnc(SCC(=O)c3cccs3)n12,16%,-1,-12%,i,22µM*,16%
COc1cccc(/C=C2/SC(=S)N(CC(=O)Nc3nccs3)C2=O)c1,.,.,.,.,.,3%
CCN1CCN(c2oc(/C=C/c3ccc(OC)c(OC)c3)nc2C#N)CC1,.,.,158%,.,5%,.
CC1Cc2ccccc2N1C(=O)CSc1nnc(CSc2ncccn2)n1C (stereo not drawn),-3%,-1,-16%,-81%*,-3%,-2%
Fc1ccc2nc(Nc3ccccc3)sc2c1,17%,-2,?,i,16µM*,-11%
CCOc1ccc(C(=O)NCc2ccc3c(c2)CCN3C(=O)c2ccc(C)cc2)cc1OCC,.,.,7%,.,0%,.
COc1ccccc1OCC(=O)NCc1nc(-c2ccc(Cl)cc2)no1,.,.,1%,.,0%,.
COc1ccc(-n2c(C)nc3sc4c(c3c2=O)CCC4)cc1,21%,-1,?,i,13µM*,7%
COc1ccc(-n2c(-c3ccc(Cl)cc3)cc3c2CC(C)(C)CC3=O)c(OC)c1,.,.,-3%,.,0%,.
CC1Sc2ccc(S(=O)(=O)N3CCN(c4ccccc4)CC3)cc2NC1=O (stereo not drawn),5%,-1,?,i,27%,8%
O=C(COC(=O)c1ccc2ncsc2c1)Nc1cc(Cl)ccc1F,?,-1,.,i,14µM*,-3%
CC(C)N(Cc1nc(-c2ccccc2)no1)C(=O)CN(C)S(=O)(=O)c1ccccc1,7%,4,0%,i,13µM*,13%
CC1CC=CC2C1C(=O)N(Cc1ccccc1)C2c1ccc2ccccc2c1 (stereo not drawn),.,.,41%,.,.,.
CC1CCc2c(c3ccccc3n2C(=O)CCl)C1 (stereo not drawn),-15%,0,?,i,2.8µM*,-13%
Cc1ccc2nc(N(Cc3cccnc3)C(=O)CCc3ccccc3)sc2c1,.,.,11%,.,?,.
COc1ccc(N2C(=O)c3ccccc3NC2c2ccc(OC)c(CSc3ccccn3)c2)cc1 (stereo not drawn),0%,-4,13%,-92%*,-11%,1%
Cc1ccc(N2C(=O)CC(Sc3nccc(C)n3)C2=O)cc1 (stereo not drawn),-17%,-53*,-7%,i,14%,7%
